# TcdB inh = blocks C. difficile toxin B glycohydrolase activity. P18177. TcdB glycohydrolase enzymatic assay, plate reader. inhibition, % at 9.99 µM. hit rate 0.24% among 350,000; in the data active means inhibition above about 10%
# VHR inh abs = DUSP3 (human) phosphatase inhibition | P51452 | recombinant VHR phosphatase, pNPP absorbance | inhibition, % at 13.3 µM | hit rate 0.52% among 290,000; in the data active means inhibition above about 50%
# PrPC surface inh = inhibitors of human cell surface prion protein PrPC; P04156; TR-FRET read-out; inhibition, % at 13.8 µM; hit rate 0.43% among 370,000; in the data active means inhibition above about 24%
# PrPC confirm = confirmation of inhibitors of cell surface human prion protein; shares compounds with PrPC surface inh; cell surface PrPC level, TR-FRET; inhibition, % at 13.8 µM; hit rate 65% among 1,500; AID 743200; in the data active means inhibition above about 25%
# LD9 tox = counter-screen for PrPc inhibitors: cytotoxicity in LD9 cells | luminescence viability | AID 743201 | shares compounds with PrPC surface inh | inhibition, % at 13.8 µM | hit rate 29% among 1,500; in the data active means inhibition above about 9.5%
# Hits are given with their value; n = inactive; x = not tested or not shown. An excerpt weighted towards active compounds, which were near 0.82% of everything screened.
SMILES,TcdB inh,VHR inh abs,PrPC surface inh,PrPC confirm,LD9 tox
CCOC(=O)C(C)Sc1nc(-c2ccccc2)nc2ccccc12 (configuration not stated),n,n,84,109,n
COc1ccccc1NS(=O)(=O)c1cc(NC(=O)c2sccc2C)ccc1N1CCOCC1,n,n,n,x,x
COc1ccc(-c2ccc3c(c2)O[C@H](CN(C)Cc2ccccc2C(=O)O)[C@H](C)CN([C@H](C)CO)S3(=O)=O)cc1,n,x,x,x,x
O=C(N/N=C/c1ccco1)c1cccc(S(=O)(=O)Nc2ccccc2Cl)c1,x,n,n,x,x
CCO[C@H]1OC(C(=O)NCc2nc3ccccc3[nH]2)=C[C@@H](C2CCCCC2)[C@@H]1CCCO,n,n,44,25,n
COc1ccc2sc3ccccc3c(=O)c2c1OC,x,n,29,38,n
COc1ccc(N(C(=O)c2cccnc2)S(=O)(=O)c2ccccc2)cc1,n,n,n,x,x
Cn1c(=O)c2c(Nc3ccc(F)cc3)cc(=O)n(-c3ccccc3)c2n(C)c1=O,n,n,n,x,x
COc1ccc2c3c(n(C)c2c1)[C@H](CO)N(Cc1ccc2c(c1)OCO2)CC31CN(C(=O)C2CC2)C1,n,x,x,x,x
O=C(Nc1n[nH]c(=S)s1)c1ccc2ccccc2c1,n,n,n,x,x
CC(C)C#Cc1cnc2c(c1)C(=O)N([C@@H](C)CO)C[C@H](C)[C@@H](CN(C)C(=O)Cc1ccccn1)O2,n,x,x,x,x
O=C(C[C@@H]1C[C@H]2c3cc(NC(=O)NC4CCCC4)ccc3O[C@H]2[C@@H](CO)O1)NCC1CC1,n,x,x,x,x
CCOC(=O)c1c(C)n(-c2ccccc2)c2ccc(O)cc12,n,n,27,n,n
N#CC(C(=O)C12CC3CC(CC(C3)C1)C2)c1nc2ccccc2[nH]1 (configuration not stated),x,n,34.6,n,n
CCC(=O)Nc1ccc2c(c1)C(=O)N(C)[C@@H]1CC[C@@H](CC(=O)NCc3ccc(OC)cc3)O[C@@H]1CO2,n,x,x,x,x
O=C1c2ccccc2[C@@]2(Cc3ccccc3N(Cc3ccccc3)C2=O)[C@H](c2ccc(CO)cc2)N1C1CCCCC1,n,x,x,x,x
COc1ccc(/C=C/C(=O)NCCn2c(C)cc3ccccc32)cc1OC,n,n,63.8,n,n
CN(c1ccccc1)S(=O)(=O)c1cccc(C(=O)Nc2nccs2)c1,n,n,26,n,n
CN(C)c1ccc(-[n+]2c(-c3ccccc3)cc(-c3ccccc3)cc2-c2ccccc2)cc1,n,n,30.8,41.1,47.2
COCCNC(=O)C(C)Oc1ccccc1 (configuration not stated),n,n,n,x,x
CCC1CCCCN1S(=O)(=O)c1ccc(NC(=O)c2ccncc2)cc1 (configuration not stated),n,n,n,x,x
CCOc1cc(CNCc2ccc(C(=O)O)cc2)ccc1OC,n,n,n,x,x
CC(=O)N(Cc1cc(=O)[nH]c2ccccc12)c1cccc(C)c1,x,n,24,30,n
Cc1cc2cc(CNC(=O)c3cccc([N+](=O)[O-])c3)ccc2n1C,n,n,37,n,n
O=C(C[C@@H]1CC[C@@H](NC(=O)C2CCOCC2)[C@@H](CO)O1)NCc1ccccc1Cl,n,x,x,x,x
SMILES,TcdB inh,VHR inh abs,PrPC surface inh,PrPC confirm,LD9 tox
CCOC(=O)CSc1nc2ccccc2c(=O)[nH]1,n,n,n,x,x
O=C(NCc1ccccn1)[C@@H]1[C@@H](CO)[C@@H]2Cn3c(cccc3=O)[C@H]1N2CC1CCCC1,n,x,x,x,x
CN(C)S(=O)(=O)c1cccc(NC(=O)CSc2ncnc3ccccc23)c1,n,n,51.4,77.1,n
COc1ccc(CCNC(=O)C2CC2)cc1,n,x,n,x,x
COc1ccc(CN(C)C[C@H]2OCCCC[C@@H](C)Oc3ccc(NC(=O)CCC(F)(F)F)cc3C(=O)N([C@@H](C)CO)C[C@H]2C)cc1,n,x,x,x,x
CC=Cc1ccc2n(c1=O)C[C@@H]1[C@@H](CO)[C@H](C(=O)NCC)[C@H]2N1Cc1nccs1 (mixture of isomers),n,x,x,x,x
COC(=O)N1C2CCCCC2=NN(c2ccccc2)N1C(=O)OC (configuration not stated),n,x,28.9,n,n
O=c1[nH]c(Cc2ccccn2)nc2scc(-c3ccccc3Cl)c12,n,n,25.9,n,n
CC(=O)O[C@@]12CO[C@@H]1C[C@@H](O)[C@@]1(C)C(=O)[C@H](O)C3=C(C)[C@@H](OC(=O)[C@H](O)[C@@H](NC(=O)c4ccccc4)c4ccccc4)C[C@@](O)([C@@H](OC(=O)c4ccccc4)C12)C3(C)C (some centres not stated),n,n,n,x,x
CS(=O)(=O)N1CC2(C1)[C@H](c1ccccc1)[C@@H](CO)N2CC1CC1,n,x,x,x,x
Cc1c(C(=O)NCc2ccc3c(c2)cc(C)n3C)cccc1[N+](=O)[O-],n,n,34,n,n
COC(=O)c1cc(Br)c(=O)n(-c2nccs2)c1,x,n,48.7,94.4,n
COc1ccc([N+](=O)[O-])c(S(=O)(=O)c2ccccc2)n1,n,n,52,n,95
CC1(Cc2ccc(Cl)c(Cl)c2)C(=O)Nc2ccc(S(=O)(=O)NC3CCCCC3)cc21 (configuration not stated),n,x,n,x,x
COCCn1c(C)cc(C(=O)COc2ccc(C)nc2[N+](=O)[O-])c1C,n,n,n,x,x
Cc1ccc(C(=O)Nc2nc(COc3ccccc3)cs2)s1,x,n,30.0,n,n
Cc1ccc(-n2ncc3c(N4CCCC4)ncnc32)c(C)c1,x,n,n,x,x
CN(C)CCCNC(=O)C[C@H]1CC[C@@H]2[C@H](COc3ccc(NC(=O)c4ccc5c(c4)OCO5)cc3C(=O)N2C)O1,n,x,x,x,x
CC1CN(c2ccccc2)c2nc3c(c(=O)[nH]c(=O)n3C)n2C1 (configuration not stated),n,x,n,x,x
Cc1cc(-c2cccc(Br)c2)c(C#N)c(N)n1,n,n,44,42,n
COc1ccc(C(=O)NCc2cnn(C)c2)cc1OC1CCN(C(C)C)CC1,n,n,n,x,x
Cc1ccc(NNC(=O)C(O)(c2cccc(C(F)(F)F)c2)c2cccc(C(F)(F)F)c2)cc1,n,n,n,x,x
CCOC(=O)CSc1nc(-c2ccccc2)nc2ccccc12,x,n,105,116,n
CCCC#Cc1cnc2c(c1)C(=O)N([C@H](C)CO)C[C@@H](C)[C@@H](CN(C)C(=O)NC1CCCC1)O2,n,x,x,x,x
O=C(N/N=C/c1cccc(OC(=O)c2ccc3c(c2)OCO3)c1)c1cncc(Br)c1,x,n,n,x,x
SMILES,TcdB inh,VHR inh abs,PrPC surface inh,PrPC confirm,LD9 tox
Cc1ccc(S(=O)(=O)NCCn2c(C)cc3ccccc32)cc1,x,n,x,x,x
Cc1c(C(=O)N2CCN(C(=O)c3ccco3)CC2)oc2c(Cl)cccc12,n,x,n,x,x
CC(C)C#Cc1ccc2c(c1)O[C@@H](CN(C)C(=O)c1cccc(F)c1)[C@@H](C)CN([C@H](C)CO)S2(=O)=O,n,x,x,x,x
Cc1nn(C(C)C(=O)O)c(=O)c2c1sc1ccccc12 (configuration not stated),x,n,45.3,59.6,n
C[C@H]1C(=O)[C@]23C[C@H]1CC[C@H]2[C@]1(C)[C@@H](O)CC[C@@](C)(C(=O)O)[C@H]1C[C@@H]3O,x,x,n,x,x
O=C(c1ccccc1)N1C[C@@H]2[C@H](c3ccccc31)[C@@H](CO)N2C(=O)c1cccc(F)c1,n,x,x,x,x
S=C(Nc1ccccc1)Nc1ccc(Br)cc1,n,n,24.6,n,n
Cc1cccc[n+]1C1C(c2ccc([N+](=O)[O-])cc2)C(C#N)=C(C(=C=[N-])C#N)NC1(O)C1CC1 (configuration not stated),n,n,39,n,n
O=C1C(Cl)=C(Nc2ccc3cn[nH]c3c2)C(=O)c2ccccc21,n,n,70.9,n,98.3

# Assay outcomes from PubChem BioAssay.
